In the library only some 2.3% were active in any assay of this set; here they are far more common.
Nrf2 ARE act = activates Nrf2 signaling; Potency, µM (highest dose often 46.1 µM), for inactives: top-dose activation, usual class: activators; AID 624171; 410,000 compounds, 0.31% hits; AREc32 ARE-luciferase reporter (MCF7-derived line), luminescence, 24 h; also: % of control where 0% means no effect; nearly all actives have a fitted effect of over 65% in size
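Cells of the AREc32 ARE-luciferase line are plated in OPTI-MEM containing 5% FBS and left overnight at 37 deg C. Compounds are pinned in, incubation continues 24 hr, and firefly luciferase signal is then measured.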
Rango release inh = inhibitors of RanGTP-induced Rango-importin beta complex dissociation. 340,000 compounds, 0.071% hits. Biochemical FRET Rango-importin beta, RanGTP-induced dissociation. AID 540253. O95149+P62826. Potency, µM (titrated, usually from 46.1 µM), for inactives: at the top dose activity change, negative = inhibition; calls by dose curve; also: % of control where 0% means no effect; nearly all actives have a fitted effect of over 45% in size
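FRET read at 45 min, room temperature: inhibitors block the CFP/YFP signal rise when RanGTP (0.6 uM Ran, 2 mM GTP, 0.2 uM RCC1) frees Rango (0.1 uM) from importin beta (0.25 uM). Pre-read after 5 min compound exposure flags interference.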
A549 tox = kills or reduces viability of A549 cells in Nrf2 counter-screen | A549 ARE-Fluc cells, CellTiter-Fluor viability, 18-24 h | Potency, µM (top dose mostly 46 µM), without a hit: at the top dose activity change, negative = cytotoxicity, most hits filed as inhibitors | 390,000 compounds, 0.16% hits; also: % is scaled to controls: 0 for no effect and ±100 for the full control effect
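Cytotoxicity counterscreen: CellTiter-Fluor fluorescence was measured in A549 ARE_Fluc cells after 18-24 h of compound exposure in a concentration series. The subsequent BugLite luminescent read reports ARE-luciferase activity.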
Rango complex inh = prevents formation of the Rango-importin beta complex; Q14974; Rango CFP/YFP FRET sensor + importin beta, 45 min; Potency, µM (doses to about 92.2 µM), for the others: top-dose inhibition of complex formation; 340,000 compounds, 0.031% hits; AID 540263; calls by dose curve;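 also: 0% = DMSO wells and 100% = buffer wells lacking importin beta; nearly all actives have a fitted effect of over 15% in size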
Target sequence (Q14974 whole entry, looked up): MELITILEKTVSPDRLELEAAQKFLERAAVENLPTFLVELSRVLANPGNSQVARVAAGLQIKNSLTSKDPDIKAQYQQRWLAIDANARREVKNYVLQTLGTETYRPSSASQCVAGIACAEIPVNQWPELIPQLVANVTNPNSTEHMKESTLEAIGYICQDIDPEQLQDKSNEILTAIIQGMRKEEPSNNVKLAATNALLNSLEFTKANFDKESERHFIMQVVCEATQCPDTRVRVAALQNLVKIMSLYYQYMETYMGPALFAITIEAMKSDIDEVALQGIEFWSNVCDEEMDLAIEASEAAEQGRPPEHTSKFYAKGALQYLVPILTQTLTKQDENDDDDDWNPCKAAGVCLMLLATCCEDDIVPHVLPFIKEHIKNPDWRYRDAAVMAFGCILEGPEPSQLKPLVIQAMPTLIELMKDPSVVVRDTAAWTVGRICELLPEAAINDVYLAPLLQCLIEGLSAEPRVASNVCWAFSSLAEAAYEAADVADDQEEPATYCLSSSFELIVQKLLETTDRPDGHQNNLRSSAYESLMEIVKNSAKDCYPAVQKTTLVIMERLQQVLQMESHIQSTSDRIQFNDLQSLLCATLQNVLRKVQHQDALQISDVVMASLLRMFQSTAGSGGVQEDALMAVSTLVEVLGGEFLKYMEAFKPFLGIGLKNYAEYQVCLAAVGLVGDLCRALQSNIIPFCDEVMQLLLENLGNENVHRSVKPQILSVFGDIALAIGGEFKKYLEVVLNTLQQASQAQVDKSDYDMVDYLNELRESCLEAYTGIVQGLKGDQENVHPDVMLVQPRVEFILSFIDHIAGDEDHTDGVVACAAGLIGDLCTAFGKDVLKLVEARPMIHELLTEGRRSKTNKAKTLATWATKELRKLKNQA
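FRET biosensor (snurportin 1 IBB flanked by EYFP and cerulean), 50 nM, with compound 5 min, then 0.125 microM importin beta in PBS, 1 mM DTT, 0.02% Tween-20, 0.1% BSA. CFP/YFP ratio read after 45 min at room temperature; pre-read flags interference.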
Nrf2 block = blocks Nrf2 signaling | A549 ARE-Fluc reporter, luciferase luminescence, 18-24 h | Potency, µM (top dose mostly 46 µM), without a hit: at the top dose activity change, negative = inhibition, most hits filed as inhibitors | 360,000 compounds, 2.1% hits; also: % is scaled to controls: 0 for no effect and ±100 for the full control effect; nearly all actives have a fitted effect of over 60% in size
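Cells were seeded and rested 2 h, then exposed to compounds for 18-24 h. CellTiter-Fluor was read first as a viability measure. BugLite was added 15 min before the final luminescent read of ARE-luciferase activity in A549 cells.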
* marks the source's active call; other numbers are inactive results; ? = inconclusive; nt = not tested or not shown; ! = not confirmed by another sample; [ ] = another dose, or the depositor's remark. Unless noted, calls follow the shape of the dose curve; as a rule, active = well fitted curve in the direction sought with a large enough effect; inconclusive = small, poorly fitted or top-dose-only effect, or another doubt; inactive = no such curve, though single readings can be large; an effect the other way counts as inactive or inconclusive. Potency is read from the fitted curve at half-maximal effect.

SMILES | Nrf2 ARE act | Rango release inh | A549 tox | Rango complex inh | Nrf2 block
COc1cc2c(cc1OC)C(c1ccccc1)N(Cc1ccc(S(=O)(=O)NC(=O)c3ccco3)cc1)CC2 (centres undefined) | 5.1% | nt | nt | nt | nt
c1ccc(CSc2ncnc3sccc23)cc1 | 11.2µM* | 8.0% | 0.5% | -4.3% | 9.1%
CC(C)CC(=O)NC(c1cccs1)c1ccc2cccnc2c1O (centres undefined) | 3.6% | -10.5% | ? | -1.5% | 20.6µM*
O=C(Nc1cccc(S(=O)(=O)NC2=NCCC2)c1)c1cc(-c2ccco2)nc2ccccc12 | 10µM* | -13.4% | ? | -3.8% | 2.8%
CCO[C@@H]1OC(C(=O)NCc2ccccc2)=C[C@H](c2ccc(C(F)(F)F)cc2)[C@H]1CCCO | -1.0% | 2.4% | 16.4µM* | 1.8% | 13µM*
COc1cccc(C2c3c(ncn(-c4ccccc4C#N)c3=N)Oc3ccc4ccccc4c32)c1 (centres undefined) | nt | nt | -2.0% | nt | ?
Oc1cccc2ccc(/C=C/c3ccccc3Br)nc12 | 10µM* | 8.5% | 1.8% | 5.6% | 5.6%
N#Cc1ccc(-c2ccc(OCC(=O)Nc3cccnc3)cc2)cc1 | 1.8% | 10.7% | -12.8% | -4.7% | 7.31µM*
CSc1nc2sc3c(c2c(=O)n1-c1ccccc1C)CCCC3 | 1.9% | nt | -0.4% | nt | nt
COC(=O)c1oc(-c2ccc(Cl)cc2)nc1C | 4.2% | 29.7% | -4.1% | -3.8% | ?
N/C(=N\OC(=O)c1ccc(F)cc1)c1ccccc1 | ? | 2.7% | -1.5% | -1.5% | ?
Cc1cn2c(=O)cc(COC(=O)c3ccc(NC(=O)COc4ccccc4C)cc3)nc2s1 | -1.3% | nt | -13.4% | nt | nt
NC(=O)COC(=O)c1ccccc1Nc1ccc(SC(F)F)cc1 | 5.3% | 0.7% | -0.5% | -2.9% | ?
Cn1c(/C=C/c2ccc(Cl)cc2)nc2ccccc2c1=O | 12.7% | ? | 0.7% | ? | ?
CCn1c(=O)c([N+](=O)[O-])c(N2CCSCC2)c2ccccc21 | -0.1% | 9.4% | -7.7% | -1.3% | 16.4µM*
Fc1cccc(F)c1/C=C/c1ccc2ccccc2n1 | ? | 1.5% | 14.7% | 0.4% | ?
Cc1ccc(-c2nc(C)c(CCNS(=O)(=O)c3ccc(F)c(C(F)(F)F)c3)s2)cc1 | 0.7% | nt | -9.6% | nt | nt
Cc1ccc(C2CN=NC23CCc2ccccc2C3=O)cc1 (centres undefined) | 5.3% | 1.4% | 1.2% | -1.0% | ?
COc1ccccc1NC(=O)Cn1cc(C(=O)c2ccco2)c2ccccc21 | 8.8% | -5.6% | -1.1% | 4.3% | -12.2%
COc1ccc(/C=C/C(=O)c2ccc3c4c(cccc24)CC3)cc1 | ? | -7.4% | 10.8% | ? | ?
Cc1ccc2nc(-c3ccc(NS(C)(=O)=O)cc3)cc(-c3ccccc3)c2c1 | -0.2% | 8.91µM* | -6.2% | ? | nt
Cc1ccc(C(=O)N(Cc2ccc(N(C)C)cc2)Cc2ccco2)cc1 | 10.7% | nt | 1.0% | nt | ?
COc1cc(OC)cc(-c2nc(-c3ccc4c(c3)[nH]c(=O)n4C)no2)c1 | -0.1% | nt | 0.0% | nt | nt
O=C(Nc1cccc(S(=O)(=O)N2CCOCC2)c1)c1ccc2c(=O)n3c(nc2c1)CCCCC3 | 0.4% | -6.9% | ? | 3.7% | 20.6µM*
CSc1nc(N)nc(SCC(=O)Nc2ccc(Cl)cc2)c1C#N | 16.9% | 15.0% | ? | 4.1% | 14.6µM*
SMILES | Nrf2 ARE act | Rango release inh | A549 tox | Rango complex inh | Nrf2 block
COc1ccc(NC(=O)Cn2c3ccc(OC)cc3c3nc4n(c(=O)c32)CCS4)cc1 | -0.4% | 7.2% | -0.3% | -5.3% | 23.1µM*
S=C(NCC1(c2ccccc2)CCCC1)Nc1ccccc1 | -0.3% | 23.6% | -7.2% | 0.3% | 16.4µM*
O=C(CCCSc1ccc(Cl)cc1)Nc1ccccc1O | 14.1µM* | 19.3% | 2.2% | 0.6% | 2.1%
Cc1cc(NC(=O)Nc2ccccc2Cl)no1 | 6.0% | -2.8% | 0.7% | -1.3% | ?
COc1cc(C(=O)Nc2nc(-c3ccc(Cl)cc3)c(C)s2)ccc1OCC(=O)Nc1ccc(F)cc1 | 0.4%[9.22 µM] | 0.1% | ? | 7.4% | 20.6µM*
Cc1cc(N2C(=O)c3ccccc3C2=O)n[nH]1 | nt | nt | 12.6% | nt | 11.2%
O=C(Nc1nc2ccc(F)cc2s1)c1cccs1 | ? | -1.8% | 1.1% | -0.8% | ?
Cc1nn2c(-c3ccccc3)nnc2c2ccccc12 | 3.98µM* | 5.0% | -2.1% | -0.2% | ?
COc1cc(-c2cc(C(=O)Nc3cccc(S(=O)(=O)N(C)C)c3)c3ccccc3n2)cc(OC)c1OC | 3.1% | -1.5% | -4.4% | -0.2% | -13.4%
CN(CCOc1ccccc1)CC(=O)Nc1cc([N+](=O)[O-])ccc1Cl | -0.3% | -9.6% | -8.5% | 1.1% | 16.4µM*
Cc1ccc(N(CC(=O)NCCc2ccccc2)C(=O)CCC(=O)Nc2cc(C)ccn2)cc1 | 2.3% | -3.8% | 6.7% | -0.5% | 3.0%
CCNC(=S)N(CCc1c(C)[nH]c2ccc(Cl)cc12)Cc1ccco1 | -1.7% | -13.4% | ? | 4.8% | 20.6µM*
Cc1ccc(C)c(NS(=O)(=O)c2cc(C(=O)NCCC3=CCCCC3)ccc2C)c1 | 0.3% | -12.2% | ? | -0.6% | 20.6µM*
Cc1ccc2nc(N(CCCN(C)C)C(=O)c3ccc(S(=O)(=O)N4CCc5ccccc5C4)cc3)sc2c1 | 15.0% | -2.9% | ? | 3.4% | 20.6µM*
CC(C)c1ccc(NC(=O)CCn2c(=O)c3cccn3c3ccccc32)cc1 | 3.8% | nt | -12.4% | nt | 10.3µM*
CC1CN(C(=O)Nc2ccc(C(=O)NCCc3ccccc3Cl)cc2)c2ccccc2S1 (centres undefined) | 3.1% | nt | -3.8% | nt | -19.6%
Cc1cc(C)c2c(=O)cc(C(=O)Nc3sc4c(c3C#N)CCCC4)oc2c1 | 0.3% | nt | -12.8% | nt | ?
CCc1ccc(-c2csc(NC(=O)C3=NN(c4ccccc4)C(=O)CC3)n2)cc1 | 4.4% | 9.0% | -2.6% | -0.4% | 18.4µM*
CC(=O)[C@@]1(O)CC[C@H]2[C@@H]3CCC4=CC(=O)CC[C@]4(C)[C@H]3CC[C@@]21C | -1.3% | 0.2% | -0.2% | 3.8% | -14.4%
CC1CCC(NC(=O)CCS(=O)(=O)c2ccc3c(c2)CCN3C(=O)C2CC2)CC1 (centres undefined) | -0.4% | -10.1% | 0.9% | 2.3% | -3.3%
COc1cccc(-c2cc(C(=O)Nc3ccc(F)cc3)[nH]n2)c1 | 6.9% | nt | 5.5% | nt | 2.59µM*
COc1ccc(Nc2nc3ccccc3nc2NS(=O)(=O)c2ccc(NC(C)=O)cc2)cc1 | -0.7% | -9.0% | -6.8% | -4.4% | -17.7%
O=C(Nc1ccc2c(c1)OCCO2)c1ccc(Cl)c(S(=O)(=O)N2CCOCC2)c1 | 0.8% | ? | -13.6% | -0.1% | -12.9%
Clc1cccc(Cc2c(-c3ccccc3)nc3c4ccccc4ccn23)c1 | 5.01µM* | nt | nt | nt | nt
CCC(=O)NC(c1cccs1)c1ccc2cccnc2c1O (centres undefined) | -0.9% | -0.5% | -7.8% | -2.6% | ?
COc1cccc(Cn2cnc3c2c(=O)n(C)c(=O)n3C)c1 | -0.7% | nt | -1.1% | nt | 13µM*

Assay outcomes from PubChem BioAssay.
